# Screening results deposited in PubChem BioAssay by National Center for Advancing Translational Sciences (NCATS).
# Sampled rows, rich in hits. Any-hit rate of the full collection: about 7.3%.
# Rab9 prom act: Rab9 promoter activation; Huh7 Rab9 promoter-luciferase reporter, luminescence, 24 h; Potency, µM (top dose mostly 9.22 µM), without a hit: top-dose activation, negative = inhibition, usual class: activators; 320,000 tested, 2.8% active; AID 485297; also: % of control where 0% means no effect; nearly all actives have a fitted effect of over 60% in size
#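 Luminescence from Amplite-detected luciferase (10 minutes, ambient) reports Rab9 promoter activation. Before that, stable Rab9-luciferase Huh7 cells (1500/well, reduced-serum OP-MEM I plus 10% FBS) were exposed to compound for 24 hours at 37C.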
# FLuc counter: counter-screen for miR-21 project: firefly luciferase inhibitors or activators; P08659; purified FLuc, Km substrates, luminescence inhibition; Potency, µM (highest dose often 57.5 µM), without a hit: top-dose activity change, negative = inhibition, hits mostly inhibitors; 360,000 tested, 6.9% active;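 also: plate controls were vehicle for no effect and reference inhibitor for full effect; nearly all actives have a fitted effect of over 55% in size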
# Target sequence (P08659 whole entry, looked up): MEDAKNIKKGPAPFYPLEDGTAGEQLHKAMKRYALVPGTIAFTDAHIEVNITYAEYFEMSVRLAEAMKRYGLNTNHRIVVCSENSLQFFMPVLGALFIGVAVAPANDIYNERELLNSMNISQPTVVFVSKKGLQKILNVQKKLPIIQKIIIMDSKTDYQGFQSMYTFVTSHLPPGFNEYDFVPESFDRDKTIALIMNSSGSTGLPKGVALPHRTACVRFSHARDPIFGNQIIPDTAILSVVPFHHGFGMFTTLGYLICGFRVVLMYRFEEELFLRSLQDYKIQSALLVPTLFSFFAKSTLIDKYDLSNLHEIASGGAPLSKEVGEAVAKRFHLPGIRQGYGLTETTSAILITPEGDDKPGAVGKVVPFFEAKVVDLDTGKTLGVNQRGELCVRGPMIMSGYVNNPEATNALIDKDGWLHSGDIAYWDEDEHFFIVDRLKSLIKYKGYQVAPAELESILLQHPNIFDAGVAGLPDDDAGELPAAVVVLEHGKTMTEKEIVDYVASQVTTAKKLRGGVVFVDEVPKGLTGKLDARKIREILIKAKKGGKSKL
#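 Purified P. pyralis luciferase (10nM final) with 10uM D-luciferin and 10uM ATP (Km levels) in 50mM Tris acetate pH 7.5, 10mM Mg acetate, 0.01% Tween-20, 0.05% BSA; qHTS 6-point titration, ~60 µM downward; luminescence read.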
# uPA generation: inhibitors of cell surface uPA generation. 330,000 tested, 0.31% active. AID 540303. cell surface uPA generation assay, qHTS. Potency, µM (top dose mostly 38.3 µM), for the others: at the top dose activity change, negative = inhibition, usual class: inhibitors; active = well fitted inhibition curve with a large enough effect; inconclusive = small, poorly fitted or top-dose-only effect; inactive = no such curve, though single readings can be large or run the other way; tested in mouse RAW 264.7 cells; also: % is scaled to controls: 0 for no effect and ±100 for the full control effect; nearly all actives have a fitted effect of over 55% in size
# NPC1 promoter act: activates the NPC1 promoter; Potency, µM (top dose mostly 9.22 µM), for inactives: top-dose activation, usual class: activators; AID 485313; Huh7 NPC1 promoter luciferase reporter, 24 h; 320,000 tested, 2.4% active; also: % of control where 0% means no effect; nearly all actives have a fitted effect of over 60% in size
#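 Stably transfected Huh7 (NPC1 promoter→luciferase), 1500 cells/well in Opti-MEM + 10% FBS, 2 h settle, then compound 24 h at 37 °C. Luminescence after 10 min with Amplite reagent.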
# SMN2 splice up: enhancers of SMN2 splice variant expression; HEK293 SMN2-luciferase splicing reporter, luminescence, 30-36 h; Potency, µM (highest dose often 46.1 µM), inactives show at the top dose activity change, positive = activation, actives largely listed as activators; 210,000 tested, 2.8% active; AID 1458; also: % of control where 0% means no effect; nearly all actives have a fitted effect of over 55% in size
#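 HEK293 cells carry an SMN2 minigene-luciferase reporter in which exon 7 inclusion puts luciferase in frame. Cells were seeded at 2000 cells/well, attached for 10-12 hours, then exposed to compounds for 30-36 hours at 37C before ONE-Glo luminescence.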
# ELG1 genotox: genotoxicity induction in ELG1-luciferase HEK293T cells; HEK293T ELG1-luciferase reporter, luminescence, 16 h; Potency, µM (titrated, usually from 46 µM), inactives show at the highest dose activity change, positive = activation, most hits filed as activators; 330,000 tested, 1.3% active; AID 504466; also: % of control where 0% means no effect; nearly all actives have a fitted effect of over 60% in size
#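 Quantitative HTS format in 1536-well plates. HEK293T ELG1-luciferase reporter cells receive test compound and are incubated 16 hr at 37 °C, 5% CO2; ONE-Glo added, 30 min room temperature, then luminescence read.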
# The depositor's hits bear a star; ? = inconclusive; . = no result given; [ ] = remark or other dose. Unless noted, calls follow the shape of the dose curve; as a rule, active = well fitted curve in the direction sought with a large enough effect; inconclusive = small, poorly fitted or top-dose-only effect, or another doubt; inactive = no such curve, though single readings can be large; an effect the other way counts as inactive or inconclusive. Potency is read from the fitted curve at half-maximal effect.
SMILES,Rab9 prom act,FLuc counter,uPA generation,NPC1 promoter act,SMN2 splice up,ELG1 genotox
Cc1cc2nc(-c3cccc(NC(=O)c4ccc(Br)o4)c3)oc2cc1C,3%,17µM*,0%,-4%,-4%,18%
CCN(C(=O)Cn1c(=O)n(Cc2ccccc2)c(=O)c2c1c1cc(OC)ccc1n2C)c1ccccc1,.,0%,.,.,.,.
Cc1ccc(Cn2c(CNS(=O)(=O)c3c(C)cc(C)cc3C)nc3cccnc32)cc1,.,-16%,.,.,.,.
CCc1ccc(-c2cn3c(n2)SCC3)cc1,1.4µM*,2.4µM*,-8%,1.6µM*,.,?
Nc1ccc(C(=O)Nc2cccc(N)c2)cc1,?,21µM*,-9%,?,.,17%
O=C(Nc1ccccc1C(=O)OCc1cc(=O)n2ccsc2n1)c1cccc(F)c1,.,-4%,.,.,.,.
COc1cccc(CNC(=O)c2[nH]c3cc(C)ccc3c2Sc2ccccc2)c1,.,-2%,.,.,.,.
COc1cc(C(=O)Nc2nc3ccccc3[nH]2)ccc1OC(F)F,2.8µM*,11µM*,-12%,1.4µM*,.,?
Cc1nc(Nc2ccc(Cl)cc2Cl)sc1C(=O)Nc1ccccc1,4%,17µM*,0%,-2%,-12%,-1%
Cc1csc(NC(=O)c2ccco2)c1C(=O)c1ccccc1,-3%,-3%,0%,0%,.,8%
Cc1ccc(S(=O)(=O)N2CCOCC2)cc1C(=O)Nc1ccc(-c2cn3ccsc3n2)cc1,-3%,?,-4%,-1%,-49%,-9%
Cc1ccc(-c2nc(Nc3cccc(C)c3)sc2CC(=O)O)cc1,4%,?,-18%,12%,.,?
CC(=O)NC(=S)Nc1ccc(-c2nc3ccc(C)cc3s2)cc1,0.45µM*,2.1µM*,-8%,0.45µM*,13µM*,?
COc1ccc(CC(=O)O/N=C(\N)c2ccc(C)cc2)cc1,?,17µM*,-5%,?,.,15%
Cc1ccccc1-c1cc(-c2ccccc2O)n[nH]1,3.2µM*,?,3%,28%,25µM*,?
COc1ccc(C(=O)NCCn2cc(SCC(=O)Nc3cccc(C)c3)c3ccccc32)cc1,.,?,.,.,-23%,.
CCCOc1ccc(-c2nc(OC)c3ccccc3n2)cc1,3%,13µM*,2%,19%,-10%,5%
Cc1ccccc1CNC(=O)c1c(C)oc2c1C1=NCCN1C=N2,.,3%,.,.,.,.
Cc1ccc(C(=O)CSc2cc(C)nc(SCC(=O)c3ccccc3)n2)cc1,-1%,3%,-2%,-2%,.,-22%
O=C(OCC1OC(n2ncc(=O)[nH]c2=O)C(OC(=O)c2ccccc2)C1OC(=O)c1ccccc1)c1ccccc1 (configuration not stated),0%,8%,-12%,-3%,.,1%
O=C(Oc1ccc(F)cc1)c1ccc2c(=O)n3c(nc2c1)CCC3,-2%,12µM*,2%,1%,.,0%
Cn1cc(CNC(=O)c2cc(-c3ccccc3)nc3ccc(Br)cc23)cn1,2%,5.4µM*,-6%,0%,19%,-2%
CCc1ccc(C(=O)Cn2ccsc2=N)cc1,0.71µM*,1.3µM*,-11%,1.6µM*,.,?
COC(=O)[C@H](COC(C)(C)C)NC(=O)O[C@H]1C(=O)c2cc(OC)ccc2O[C@@H]1c1ccc(OC)c(Br)c1,.,.,.,.,6%,.
CC(=O)N1c2ccccc2N(Cc2ccc(C)cc2C)C(=O)C1(C)C,-9%,2%,7.1µM*,-23%,12%,-7%
SMILES,Rab9 prom act,FLuc counter,uPA generation,NPC1 promoter act,SMN2 splice up,ELG1 genotox
CC(=O)c1ccc(NC2OC(C)C(O)C(O)C2O)cc1 (configuration not stated),-5%,0%,-1%,1%,?,7%
COc1cc(/C=C(\C#N)c2nc3ccccc3[nH]2)ccc1OCc1ccc(F)cc1,.,5%,.,.,14%,.
O=S(=O)(c1ccc(N=C2NN=C(c3cc(F)ccc3F)CS2)cc1)N1CCOCC1,-18%,-9%,-10%,-11%,.,-8%
O=C(CSc1nnc2scc(-c3ccc(Cl)cc3)n12)Nc1ccccc1F,.,2%,.,.,-9%,.
CNC(=O)Nc1ccccc1C(=O)NCc1ccccc1,0%,0%,-1%,1%,-9%,2%
COc1ccc(-c2cccc(C(=O)NCC(=O)O)c2)cc1,25%,13µM*,.,15%,?,?
Cc1cccc(C(=O)Nc2cccc(C(=O)Nc3cc(C)ccn3)c2)c1,20%,27µM*,-14%,10%,.,-6%
